Results published in PubChem BioAssay (NCATS).
“And” between values parts separate entries of the source, which are not always exact repeats. Equal entries are not always repeated. Records with an inconclusive call do not appear. A call without a number means that no potency is given here. Values without a mark were called inactive. The source made the active and inactive calls. Calls come from the whole dose curve; as a rule, active = well fitted curve in the direction sought with a large enough effect; inconclusive = small, poorly fitted or top-dose-only effect, or another doubt; inactive = no such curve, though single readings can be large; an effect the other way counts as inactive or inconclusive.

Experiment: Confirmatory qHTS for small molecule stabilizers of the endoplasmic reticulum resident proteome: Secreted ER Calcium Modulated Protein (SERCaMP) assay (AID 1508628); note: nearly all actives have a fitted effect of over 40% in size; note: potency is the fitted concentration of half-maximal effect
Settings: SERCaMP secreted luciferase ER calcium/proteostasis reporter; series mostly up to 76.3 µM
Method in brief: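 Reporter secretion upon ER calcium depletion (100 nM thapsigargin, 4 h, 37C) is measured as medium luminescence with coelenterazine, after 16 h compound pretreatment of SH-SY5Y-GLuc-SERCaMP cells; primary at three concentrations up to 38.3 uM, follow-up at 11 (up to 76.6 uM).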

| Compound | Potency |
| --- | --- |
| CN(C)CCCN1c2ccccc2CCc2ccc(Cl)cc21 | inactive |
| Clc1ccc2c(c1)C(N1CCNCC1)=Nc1ccccc1O2 | inactive |
| CC(CCc1ccc(O)cc1)NCCc1ccc(O)c(O)c1 (centres undefined) | 31.6 µM (active) and 39.8 µM (active) and 50.1 µM (active) |
| OCCN(CCO)c1nc(N2CCCCC2)c2nc(N(CCO)CCO)nc(N3CCCCC3)c2n1 | 31.6 µM (active) |
| COc1ccccc1OCCNCC(O)COc1cccc2[nH]c3ccccc3c12 (centres undefined) | inactive |
| Cc1ccc(C(=O)Nc2ccc(S(=O)(=O)O)c3cc(S(=O)(=O)O)cc(S(=O)(=O)O)c23)cc1NC(=O)c1cccc(NC(=O)Nc2cccc(C(=O)Nc3cc(C(=O)Nc4ccc(S(=O)(=O)O)c5cc(S(=O)(=O)O)cc(S(=O)(=O)O)c45)ccc3C)c2)c1 | 15.8 µM (active) |

Experiment: Cell Viability qHTS for small molecule stabilizers of the endoplasmic reticulum resident proteome (AID 1508629);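 note: compound exposure about 46 h in total before the viability read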; note: potency is the fitted concentration of half-maximal effect;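 for max response: human SH-SY5Y neuroblastoma cells carrying the GLuc-SERCaMP reporter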
Settings: cell viability counter-screen, 100 nM thapsigargin for final 4 h

| Compound | max response | Potency |
| --- | --- | --- |
| CN(C)CCCN1c2ccccc2CCc2ccc(Cl)cc21 | -4.23% | – |
| Clc1ccc2c(c1)C(N1CCNCC1)=Nc1ccccc1O2 | -4.18% | – |
| CC(CCc1ccc(O)cc1)NCCc1ccc(O)c(O)c1 (centres undefined) | 27% | – |
| COc1ccccc1OCCNCC(O)COc1cccc2[nH]c3ccccc3c12 (centres undefined) | – | 25.1 µM (active) |

Experiment: Primary qHTS for small molecule stabilizers of the endoplasmic reticulum resident proteome: Secreted ER Calcium Modulated Protein (SERCaMP) assay (AID 1508630)
Settings: SH-SY5Y GLuc-SERCaMP (Gaussia luciferase released on ER calcium loss) secretion, thapsigargin, luminescence; series mostly up to 38.4 µM
Method in brief: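 The SH-SY5Y reporter protocol was run at 3 concentrations up to 38.3 uM (primary) or 11 concentrations (follow-up): 16 h compound, 100 nM thapsigargin for 4 h, then extracellular luciferase luminescence.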

| Compound | Potency |
| --- | --- |
| CCOC(=O)Nc1ccc(NCc2ccc(F)cc2)nc1N | inactive |
| Clc1ccc2nsnc2c1NC1=NCCN1 | inactive |
| O=C(c1ccc(F)cc1)C1CCN(CCn2c(=O)[nH]c3ccccc3c2=O)CC1 | inactive |
| CC[C@@]1(O)C(=O)OCc2c1cc1n(c2=O)Cc2cc3c(CN(C)C)c(O)ccc3nc2-1 | inactive |
| CC[N+](CC)(CC)CCOc1cccc(OCC[N+](CC)(CC)CC)c1OCC[N+](CC)(CC)CC | inactive |
| NC(=O)NO | inactive |
| Clc1ccc2c(c1)C(N1CCNCC1)=Nc1ccccc1O2 | inactive |
| OCCN(CCO)c1nc(N2CCCCC2)c2nc(N(CCO)CCO)nc(N3CCCCC3)c2n1 | inactive |
| COc1cc2nc(N(C)CCCNC(=O)C3CCCO3)nc(N)c2cc1OC (centres undefined) | inactive |
| COc1ccc(C2CNC(=O)C2)cc1OC1CCCC1 (centres undefined) | inactive |
| O=c1[nH]cc(F)c(=O)[nH]1 | inactive |
| Clc1ccc(C(c2ccccc2Cl)C(Cl)Cl)cc1 (centres undefined) | inactive |
| NC(=O)OCC(COC(N)=O)c1ccccc1 | inactive |
| Nc1c2c(nc3ccccc13)CCCC2 | inactive |
| CN1CCN(CCCN2c3ccccc3Sc3ccc(Cl)cc32)CC1 | inactive |
| CN1CCN2c3ccccc3Cc3ccccc3C2C1 (centres undefined) | inactive |
| CC(C)(C)C(=O)Oc1ccc(S(=O)(=O)Nc2ccccc2C(=O)NCC(=O)O)cc1 | inactive |
| C[C@H]1c2cccc(O)c2C(O)=C2C(=O)[C@]3(O)C(O)=C(C(N)=O)C(=O)[C@@H](N(C)C)[C@@H]3[C@@H](O)[C@@H]21 | inactive |
| COc1ccccc1OCCNCC(O)COc1cccc2[nH]c3ccccc3c12 (centres undefined) | inactive |
| CCOC(=O)c1ncn2c1CN(C)C(=O)c1cc(F)ccc1-2 | inactive |
| O=C1c2c(O)ccc(O)c2C(=O)c2c(NCCNCCO)ccc(NCCNCCO)c21 | inactive |
| CCC1(C)CC(=O)NC1=O (centres undefined) | inactive |
| Cc1ccc(C(=O)Nc2ccc(S(=O)(=O)O)c3cc(S(=O)(=O)O)cc(S(=O)(=O)O)c23)cc1NC(=O)c1cccc(NC(=O)Nc2cccc(C(=O)Nc3cc(C(=O)Nc4ccc(S(=O)(=O)O)c5cc(S(=O)(=O)O)cc(S(=O)(=O)O)c45)ccc3C)c2)c1 | inactive |
| Nc1nnc(-c2cccc(Cl)c2Cl)c(N)n1 | inactive |
